Records with an inconclusive call do not appear. The source made the active and inactive calls. Calls come from the whole dose curve; as a rule, active = well fitted cell-killing curve with a large enough effect; inconclusive = small, poorly fitted or top-dose-only effect, or effect the other way; inactive = flat fitted curve, though single readings scatter. *1 amine or outer side, *2 acyl side, *3 side chain or, on linkers, in order; H or OH if unused. Where a SMILES comes first, the peptide text is derived from it. Bridges are numbered along the chain shown (N, C = ends). [ ]: non-standard residue; d: D form. The star is where a group is joined. ξ: configuration not given here. X10 = NC1=NCCC(C(N[*:1])C(=O)[*:2])N1; ΔAla(3-NHCONH2) = NC(=O)NC=C(N)C(=O)O; ξβ3hOrn = NCCCC(N)CC(=O)*; Dap = NC[CH](N)C(=O)O
% is set by controls: 0 for no effect and ±100 for the full control effect.

The first experiment concerns PA-1. Kind of experiment: Primary qHTS to identify gynecologic anti-cancer compounds using libraries of approved drugs and bioactive compounds (AID 1345084). Note: nearly all actives have a fitted effect of over 55% in size. The note with it: Gynecologic cancer cell panel viability, ATPlite luminescence, 48 h; series mostly up to 57.5 µM; activity change, negative = cytotoxicity: at the top concentration. The method in brief: (§1)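 Luminescence from the ATPlite ATP-monitoring reagent indicates viable cell number; lower signal means cytotoxicity. Cells received compound 16 h after seeding and were exposed for 48 h across five concentrations.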
(In general: Quantitative high-throughput screening tests each substance at several concentrations.)
Regarding `Cc1nc(C2CCCCC2)c(-c2ccc(S(N)(=O)=O)c(F)c2)o1`, the “activity change, negative = cytotoxicity” value was 8.97% (inactive).
The same measure, in the same setting: next, `CCCC(=O)O[C@]1(C(=O)CCl)[C@@H](C)C[C@H]2[C@@H]3CCC4=CC(=O)C=C[C@]4(C)[C@@]3(F)C(=O)C[C@@]21C`: -32.4% (inactive); `NCCCC(N)CC(=O)NCC1NC(=O)C(CO)NC(=O)C(N)CNC(=O)C(C2CCN=C(N)N2)NC(=O)C(=CNC(N)=O)NC1=O` (stereo not drawn) (H-[Dap]S[Dap](ξβ3hOrn)[ΔAla(3-NHCONH2)][X10]; lactam 1-C; configuration not given here): 8.19% [at 0.462 µM] (inactive); `CC(C)(C)C1CCC(CC2=C(O)c3ccccc3C(=O)C2=O)CC1` (stereo not given): -1.14% (inactive).
Regarding `Cc1ncc([N+](=O)[O-])n1C`, the “activity change, negative = cytotoxicity” value was 11.7% (inactive).
`Cc1c(N)cccc1C(F)(F)F`: the “activity change, negative = cytotoxicity” value was 5.09% (inactive).
As to `Cc1cc(=O)oc2cc(O[C@@H]3SC[C@@H](O)[C@H](O)[C@H]3O)ccc12`, the “activity change, negative = cytotoxicity” value was 8.7% (inactive).
As to `CC(NC(CCc1ccccc1)C(=O)O)C(=O)N1C(=O)N(C)CC1C(=O)O` (stereo not given), the “activity change, negative = cytotoxicity” value is 5.14% (inactive).
Same read-out and setting: with `CCCN(CCC)C(=O)C(CCC(=O)OCCCN1CCN(CCOC(=O)Cc2c(C)n(C(=O)c3ccc(Cl)cc3)c3ccc(OC)cc23)CC1)NC(=O)c1ccccc1` (stereo not given) the figure was -24.5% (inactive).
Still for that read-out and setting: next, `Nc1ccc([N+](=O)[O-])c(C(F)(F)F)c1`: -0.709% (inactive); `CN(C)CCCOC1(Cc2ccccc2)CCCCCC1`: -0.68% (inactive); `CCOC(=O)C1=C(C)NC(C)=C(C(=O)OCC)C1c1ccccc1/C=C/C(=O)OC(C)(C)C`: -4.91% (inactive).
Same read-out and setting: with `C[C@H]1C[C@H](O)c2ccsc2S1(=O)=O` the figure was 13.3% (inactive); with `O=C(CCCl)NCCc1ccccc1`, 5.09% (inactive); with `Nc1c(I)cc(I)c(C(=O)N(CCC(=O)O)c2ccccc2)c1I`, 4.05% (inactive).
Consider `CC(CC1c2ccccc2CCc2ccccc21)CN(C)C` (stereo not given), for which the “activity change, negative = cytotoxicity” value is -26.2% (inactive).
Same read-out and setting: next, `C=CCNc1nc(NCC=C)nc(N2CCN(C(c3ccc(F)cc3)c3ccc(F)cc3)CC2)n1`: -19.2% (inactive); `O=C1CCCc2c(O)cccc21`: 0.907% (inactive).
Take `O=c1[nH]c(=O)n([C@H]2O[C@H](CO)[C@@H](O)[C@@H]2O)cc1/C=C\Br`: the “activity change, negative = cytotoxicity” value was 19.6% (inactive).
With `N#CSCC(=O)O`, the “activity change, negative = cytotoxicity” value was -2.71% (inactive).
Still for that read-out and setting: next, `O=C1NC(c2cccc([N+](=O)[O-])c2)=CCN1c1ccccc1O`: -7.15% [at 25.3 µM] (inactive); `CN1Cc2cc(C(=O)N3CCC(C4CCNCC4)CC3)ccc2NC(CC(=O)O)C1=O` (stereo not given): 8.46% (inactive); `CCCC(=O)OCOC(=O)C1=C(C)NC(C)=C(C(=O)OC)C1c1cccc(Cl)c1Cl` (stereo not given): 22.5% (inactive).
Same read-out and setting: with `C[C@@H](O[C@H]1OCCN(Cc2n[nH]c(=O)[nH]2)[C@H]1c1ccc(F)cc1)c1cc(C(F)(F)F)cc(C(F)(F)F)c1` the figure was 4.69% (inactive); with `NC(=O)NS(=O)(=O)c1ccc(Cl)cc1`, 19.7% (inactive).
Still for that read-out and setting: next, `CN(C)CCOC(c1ccccc1)c1ccc(Br)cc1` (stereo not given): -17.3% (inactive); `COc1ccc2c(c1)CCCC2=O`: -1.77% (inactive).
As for `Cc1ccc(C(=O)Oc2ccc(C(O)CNC(C)(C)C)cc2OC(=O)c2ccc(C)cc2)cc1` (stereo not given), the “activity change, negative = cytotoxicity” value is -6.55% (inactive).
As for `Cn1c(=O)c2c(ncn2CC(=O)O)n(C)c1=O`, the “activity change, negative = cytotoxicity” value was -0.554% (inactive).
In the case of `Clc1ccc2c(c1)N=C(N1CCNCC1)c1ccccc1N2`, the “activity change, negative = cytotoxicity” value was -3.57% (inactive).
On the same count and under the same terms, with `CCOC(=O)N1CCC(n2c(=O)[nH]c3cc(Cl)ccc32)CC1` the figure was -2.62% (inactive); with `O=C(OCC(O)CO)c1ccccc1Nc1ccnc2c(C(F)(F)F)cccc12` (stereo not given), -1.83% (inactive); with `CC1CCCCN1CCCOC(=O)c1ccc(OC2CCCCC2)cc1` (stereo not given), -24.3% (inactive).
Turning to `CCCCC(O)/C=C(C)/C=C/C=C/C(=O)N1CCCC1=O` (stereo not given), the “activity change, negative = cytotoxicity” value is -1.05% (inactive).
For the compound `CCCCN(CCN(CCCC)C(=O)N1CCOCC1)C(=O)N1CCOCC1`, the “activity change, negative = cytotoxicity” value is -22.4% (inactive).
Regarding `CCCCCC(=O)O[C@]1(C(C)=O)CC[C@H]2[C@@H]3CCC4=CC(=O)CC[C@]4(C)[C@H]3CC[C@@]21C`, the “activity change, negative = cytotoxicity” value was -29.3% (inactive).
On the same count and under the same terms, next, `O=[N+]([O-])c1ccc(-c2nc(-c3ccc(F)cc3)c(-c3ccncc3)[nH]2)cc1`: -15.8% (inactive); `Cc1ccc2ccc(Cl)cc2n1`: 18.3% (inactive).
Still for that read-out and setting: next, `CCCCN(CCCC)C(C(N)=O)c1ccc(OC)cc1` (stereo not given): 11.1% (inactive); `CC(C)OC(=O)c1cc2c(OCC(O)CNC(C)(C)C)cccc2[nH]1` (stereo not given): -4.33% (inactive).

Another experiment deals with Tov-21-G. The experiment is described as above. Particulars: Gynecologic cancer cell panel viability, ATPlite luminescence, 48 h; series mostly up to 57.5 µM; activity change, negative = cytotoxicity: at the top concentration. The method in brief:
as §1
Background: Cellular ATP, detected with luciferase, serves as a proxy for viable cell number.
With `Cc1nc(C2CCCCC2)c(-c2ccc(S(N)(=O)=O)c(F)c2)o1`, the “activity change, negative = cytotoxicity” value is -3.86% (inactive).
With `CCCC(=O)O[C@]1(C(=O)CCl)[C@@H](C)C[C@H]2[C@@H]3CCC4=CC(=O)C=C[C@]4(C)[C@@]3(F)C(=O)C[C@@]21C`, the “activity change, negative = cytotoxicity” value was -1.75% (inactive).
On the same count and under the same terms, with `NCCCC(N)CC(=O)NCC1NC(=O)C(CO)NC(=O)C(N)CNC(=O)C(C2CCN=C(N)N2)NC(=O)C(=CNC(N)=O)NC1=O` (stereo not drawn) (H-[Dap]S[Dap](ξβ3hOrn)[ΔAla(3-NHCONH2)][X10]; lactam 1-C; configuration not given here) the figure was 4.2% [at 0.462 µM] (inactive).
`CC(C)(C)C1CCC(CC2=C(O)c3ccccc3C(=O)C2=O)CC1` (stereo not given): the “activity change, negative = cytotoxicity” value was -3.84% (inactive).
Still for that read-out and setting: next, `Cc1ncc([N+](=O)[O-])n1C`: -2.44% (inactive); `Cc1c(N)cccc1C(F)(F)F`: 5.16% (inactive); `Cc1cc(=O)oc2cc(O[C@@H]3SC[C@@H](O)[C@H](O)[C@H]3O)ccc12`: 3.19% (inactive).
On to `CC(NC(CCc1ccccc1)C(=O)O)C(=O)N1C(=O)N(C)CC1C(=O)O` (stereo not given), for which the “activity change, negative = cytotoxicity” value was -0.329% (inactive).
Regarding `CCCN(CCC)C(=O)C(CCC(=O)OCCCN1CCN(CCOC(=O)Cc2c(C)n(C(=O)c3ccc(Cl)cc3)c3ccc(OC)cc23)CC1)NC(=O)c1ccccc1` (stereo not given), the “activity change, negative = cytotoxicity” value is -0.0826% (inactive).
`Nc1ccc([N+](=O)[O-])c(C(F)(F)F)c1`: the “activity change, negative = cytotoxicity” value is 0.461% (inactive).
Regarding `CN(C)CCCOC1(Cc2ccccc2)CCCCCC1`, the “activity change, negative = cytotoxicity” value was 2.17% (inactive).
For the compound `CCOC(=O)C1=C(C)NC(C)=C(C(=O)OCC)C1c1ccccc1/C=C/C(=O)OC(C)(C)C`, the “activity change, negative = cytotoxicity” value was 6.75% (inactive).
On the same count and under the same terms, with `C[C@H]1C[C@H](O)c2ccsc2S1(=O)=O` the figure was 5.8% (inactive); with `O=C(CCCl)NCCc1ccccc1`, 3.78% (inactive).
With `Nc1c(I)cc(I)c(C(=O)N(CCC(=O)O)c2ccccc2)c1I`, the “activity change, negative = cytotoxicity” value was 3.88% (inactive).
As to `CC(CC1c2ccccc2CCc2ccccc21)CN(C)C` (stereo not given), the “activity change, negative = cytotoxicity” value is -18.6% (inactive).
Same read-out and setting: next, `C=CCNc1nc(NCC=C)nc(N2CCN(C(c3ccc(F)cc3)c3ccc(F)cc3)CC2)n1`: -7.41% (inactive); `O=C1CCCc2c(O)cccc21`: 6.51% (inactive); `O=c1[nH]c(=O)n([C@H]2O[C@H](CO)[C@@H](O)[C@@H]2O)cc1/C=C\Br`: 15.6% (inactive).
The same measure, in the same setting: next, `N#CSCC(=O)O`: 2.17% (inactive); `O=C1NC(c2cccc([N+](=O)[O-])c2)=CCN1c1ccccc1O`: -26.1% [at 25.3 µM] (inactive).
On to `CN1Cc2cc(C(=O)N3CCC(C4CCNCC4)CC3)ccc2NC(CC(=O)O)C1=O` (stereo not given), for which the “activity change, negative = cytotoxicity” value was 0.543% (inactive).
In the case of `CCCC(=O)OCOC(=O)C1=C(C)NC(C)=C(C(=O)OC)C1c1cccc(Cl)c1Cl` (stereo not given), the “activity change, negative = cytotoxicity” value was 1.44% (inactive).
The same measure, in the same setting: next, `C[C@@H](O[C@H]1OCCN(Cc2n[nH]c(=O)[nH]2)[C@H]1c1ccc(F)cc1)c1cc(C(F)(F)F)cc(C(F)(F)F)c1`: 12.1% (inactive).
Same read-out and setting: with `NC(=O)NS(=O)(=O)c1ccc(Cl)cc1` the figure was 10.3% (inactive).
The same measure, in the same setting: with `CN(C)CCOC(c1ccccc1)c1ccc(Br)cc1` (stereo not given) the figure was -10.6% (inactive); with `COc1ccc2c(c1)CCCC2=O`, -0.234% (inactive); with `Cc1ccc(C(=O)Oc2ccc(C(O)CNC(C)(C)C)cc2OC(=O)c2ccc(C)cc2)cc1` (stereo not given), 0.087% (inactive).
In the case of `Cn1c(=O)c2c(ncn2CC(=O)O)n(C)c1=O`, the “activity change, negative = cytotoxicity” value is 9.81% (inactive).
The same measure, in the same setting: next, `Clc1ccc2c(c1)N=C(N1CCNCC1)c1ccccc1N2`: -14.3% (inactive).
The same measure, in the same setting: with `CCOC(=O)N1CCC(n2c(=O)[nH]c3cc(Cl)ccc32)CC1` the figure was -7.27% (inactive); with `O=C(OCC(O)CO)c1ccccc1Nc1ccnc2c(C(F)(F)F)cccc12` (stereo not given), -3.46% (inactive).
Still for that read-out and setting: next, `CC1CCCCN1CCCOC(=O)c1ccc(OC2CCCCC2)cc1` (stereo not given): -6.96% (inactive).
As for `CCCCC(O)/C=C(C)/C=C/C=C/C(=O)N1CCCC1=O` (stereo not given), the “activity change, negative = cytotoxicity” value is 0.375% (inactive).
On the same count and under the same terms, next, `CCCCN(CCN(CCCC)C(=O)N1CCOCC1)C(=O)N1CCOCC1`: -2.99% (inactive); `CCCCCC(=O)O[C@]1(C(C)=O)CC[C@H]2[C@@H]3CCC4=CC(=O)CC[C@]4(C)[C@H]3CC[C@@]21C`: -6% (inactive); `O=[N+]([O-])c1ccc(-c2nc(-c3ccc(F)cc3)c(-c3ccncc3)[nH]2)cc1`: -0.82% (inactive).
In the case of `Cc1ccc2ccc(Cl)cc2n1`, the “activity change, negative = cytotoxicity” value is -1.86% (inactive).
Take `CCCCN(CCCC)C(C(N)=O)c1ccc(OC)cc1` (stereo not given): the “activity change, negative = cytotoxicity” value was 7.58% (inactive).
In the case of `CC(C)OC(=O)c1cc2c(OCC(O)CNC(C)(C)C)cccc2[nH]1` (stereo not given), the “activity change, negative = cytotoxicity” value is -1.74% (inactive).

The values are drawn from PubChem BioAssay (NCATS).
